Holding throughout (experiment): NCI-60 one-dose screen, 48 h (100 = growth as untreated, 0 = no growth, -100 = all killed)
Common to all, as to conditions: 10 µM unless noted

Experiment [1] concerns NCI-H23 lung.
Experiment [2] deals with NCI-H322M lung.
In experiment [3] the test system is HOP-62 NSCLC.
For experiment [4], the system named is NCI-H460 lung.
In experiment [5] the test system is HOP-92 NSCLC.
Experiment [6] relates to NCI-H522 lung.
Experiment [7] relates to A549/ATCC NSCLC.
For experiment [8], the system named is 786-0 renal.
Experiment [9] concerns COLO 205 colon.
In experiment [10] the test system is DU-145 prostate.
The test system of experiment [11] is K-562 leukemia.
The subject of experiment [12] is MALME-3M melanoma.
Experiment [13] deals with MDA-MB-231 breast.
For experiment [14], the system named is RXF 393 renal.
Experiment [15] concerns SF-268 CNS.
The subject of experiment [16] is SF-295 CNS.
Experiment [17] relates to SF-539 CNS.
The test system of experiment [18] is UACC-257 melanoma.
For experiment [19], the system named is M14 melanoma.
Experiment [20] deals with HCT-15 colon.

Results on eight compounds are retold here after PubChem BioAssay (NCI).

The panel holds about 83,000 compounds, 20% with a hit somewhere; the sample as a whole holds those more often.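 The test compound was applied at a single concentration to cells in 96-well plates for 48 hours, and percent growth was recorded.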 A number with no mark means an inactive call. Active and inactive are the calls of the source. The calls were made as follows: active = growth percent below 10; inactive = the rest.

As to `COc1cc(C(=O)O/N=C(\N)Cc2cccc3ccccc23)cc(OC)c1OC`, the growth in experiment [1] was 80.7%; in experiment [2], 18.1%; in experiment [3], 27.6%; in [4] it was -47.9% (active); in experiment [5] it was -7.36% (active); in [6], -10.9% (active). Further, the growth in [7] is 12.2%; in experiment [8], 45.9%; in experiment [9] it was -92.6% (active); in experiment [10], 47.5%; in [11], -43.2% (active); in [12], -85.9% (active). The growth was -46.6% (active) in experiment [13]; 7.59% (active) in [14]; 17.6% in experiment [15]; -84.6% (active) in experiment [16]; -88.7% (active) in experiment [17]; -89.3% (active) in experiment [18]. Besides, in experiment [19], the growth was -72.7% (active).

On to `COc1ccc(Cn2c(Br)c3c(c2Br)-c2nc(N)sc2CC3)cc1`, for which the growth in experiment [1] is 57.3%; in [2] it was 66.6%; in [3], 35.5%; in experiment [4] it was 15.7%; in experiment [5], 58.5%; in [6], 2.16% (active). The growth in experiment [7] was 39.1%; in [8] it was 56.8%; in experiment [9], 66.9%; in experiment [10], 57%; in [11], 4.07% (active); in experiment [12] it was 21.9%. For the same compound, the growth in experiment [13] was 37%; in [14], 16.3%; in [15] it was 45.2%; in experiment [16], 70.3%; in experiment [17], 39.9%; in experiment [18], 70.4%. For the same compound, the results for the growth in [19] and in experiment [20] were 13.9% and 29.9%, respectively.

Regarding `O=C(Nc1ccc(Br)cc1F)c1cc(F)ccc1O`, the growth in [1] is 3.95% (active); in experiment [2], 10.4%; in [3] it was 2.13% (active); in [4] it was 3.38% (active); in [5], -11.3% (active); in [6], -1.14% (active). Moreover, the growth in experiment [7] is 9.75% (active); in [8] it was -4.66% (active); in experiment [9], 16.2%; in [10] it was 15.4%; in experiment [11] it was 8.73% (active); in [12], -21% (active). The growth was -25.5% (active) in experiment [13]; 4.59% (active) in [14]; 12.6% in experiment [15]; -58.3% (active) in experiment [16]; 4.66% (active) in experiment [17]; -11.2% (active) in [18]. Moreover, the growth was -11.3% (active) in experiment [19] and 2.25% (active) in experiment [20].

For the compound `COc1cc(/C=C2\Oc3cc(OCCCN4CCCC4)ccc3C2=O)cc(OC)c1`, the growth is 69.9% in experiment [1]; 77.1% in experiment [2]; 91.5% in [3]; -71.1% (active) in experiment [4]; 67.6% in [5]; 76.7% in experiment [6]. The growth in experiment [7] was 33.2%; in experiment [8] it was 73.6%; in experiment [9], 71%; in [10], 33.6%; in [11], -63.3% (active); in [12] it was 93%. Moreover, the growth is 53.7% in experiment [13]; 60.4% in experiment [14]; 72.5% in [15]; 85.7% in experiment [16]; -90.3% (active) in experiment [17]; 81.4% in experiment [18]. Besides, the growth in [19] is -60.1% (active); in experiment [20] it was 5.66% (active).

For `O=c1oc2ccc(Cl)cc2c(=O)n1-c1ccc(Cl)cc1F`, the growth in experiment [1] was -4.79% (active); in [2], 4.88% (active); in [3], -6.42% (active); in [4], 3.59% (active); in [5], -12.9% (active); in [6] it was -20.9% (active). Moreover, the growth in [7] was 5.46% (active); in experiment [8], 5.1% (active); in experiment [9], 6.93% (active); in experiment [10], 15.3%; in [11], 4.6% (active); in experiment [12] it was -29.9% (active). Besides, the growth in [13] is -17% (active); in [14] it was 4.5% (active); in experiment [15] it was 7.63% (active); in experiment [16] it was -64.2% (active); in experiment [17], 1.24% (active); in [18], -15.1% (active). Also, the growth in [19] was 0.632% (active); in experiment [20], 1.3% (active).

For the compound `Nc1ccn(C2O[C@H](CO)[C@@H](O)[C@H]2O)c(=O)n1` (stereo partly drawn), the growth in experiment [1] is 71.8%; in [2], 114%; in experiment [3], 65%; in experiment [4], 59.8%; in [5], 73.2%; in experiment [6] it was 71.2%. Further, the growth was 46.6% in [7]; 95.2% in experiment [8]; 110% in [9]; 94.4% in experiment [10]; 74.3% in [11]; 109% in [12]. Also, the growth in experiment [13] is 82.8%; in [14], 50.1%; in experiment [15], 86.2%; in experiment [16], 58.5%; in experiment [17], 73.1%; in experiment [18] it was 90.1%. In addition, the growth in [19] is 107%.

As for `CCN(CC)CCNC(=O)C(Cl)=C1C(Cl)=C(Cl)C(Cl)=C1Cl`, the growth is 55.9% in [1]; 81.7% in experiment [2]; 75.5% in experiment [3]; 19.3% in experiment [4]; 53.8% in experiment [5]; -14.7% (active) in experiment [6]. Besides, the growth is 46.6% in experiment [7]; 90.1% in experiment [8]; 54.5% in [9]; 48.4% in experiment [10]; 24.2% in experiment [11]; 58% in [12]. Also, the growth in experiment [13] was 50.1%; in experiment [14], 66.9%; in experiment [15], 52%; in [16] it was 71.7%; in [17] it was 60.1%; in [18], 44.3%. Further, the figures for the growth in [19] and in experiment [20] were 38.7% and 50.5%, respectively.

Turning to `CC1(C)CC2(C)OC2C2(C1)N=NC(=Nc1ccccc1)O2` (stereo not drawn), the growth is 88.9% in experiment [1]; 103% in experiment [2]; 60.9% in [3]; 79.5% in experiment [4]; 87.6% in [5]; 15.1% in experiment [6]. The growth in [7] was 54.1%; in [8], 36.3%; in experiment [9], 73%; in experiment [10], 67.2%; in experiment [11], 19.5%; in experiment [12] it was 57.1%. The growth is 91.8% in experiment [13]; -1.33% (active) in experiment [14]; 83.3% in [15]; 65.6% in [16]; 83.7% in experiment [17]; 64.2% in experiment [18]. Also, the growth in [19] is 65.4%; in experiment [20], 9.91% (active).
